Data as given in PubChem BioAssay (EPA / NIEHS).
Results filed as inconclusive are left out. More than one record can exist for a structure, and the calls need not agree. Calls of active or inactive are those of the source. How the source made its calls, unless noted: active means hit-call score of the fitted dose curve at least 0.9, where 1 is the maximum; inactive means score below 0.9.

Assays:
[1] = target: Myc proto-oncogene protein (Homo sapiens) (UniProt P01106); experiment: ATG_Myc_CIS: Attagene CIS-FACTORIAL HepG2 Assay for human Myelocytomatosis (Myc) Proto-Oncogene Transcription Factor (AID 2282990); conditions: HepG2, Attagene cis-reporter transcription factor activity; actives raise or lower the signal
Myc proto-oncogene protein (Homo sapiens), sequence (P01106 whole entry, looked up): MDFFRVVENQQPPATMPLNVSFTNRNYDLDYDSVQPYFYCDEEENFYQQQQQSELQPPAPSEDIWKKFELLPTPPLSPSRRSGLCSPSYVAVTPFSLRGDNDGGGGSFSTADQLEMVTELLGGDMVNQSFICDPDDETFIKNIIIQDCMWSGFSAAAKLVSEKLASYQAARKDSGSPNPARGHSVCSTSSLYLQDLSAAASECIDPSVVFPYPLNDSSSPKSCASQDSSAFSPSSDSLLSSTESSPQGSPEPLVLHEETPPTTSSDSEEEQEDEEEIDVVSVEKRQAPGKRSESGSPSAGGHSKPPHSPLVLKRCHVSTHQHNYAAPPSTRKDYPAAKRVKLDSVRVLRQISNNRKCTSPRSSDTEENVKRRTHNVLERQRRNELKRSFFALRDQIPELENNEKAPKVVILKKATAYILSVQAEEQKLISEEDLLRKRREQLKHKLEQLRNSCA
Method in brief: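 DMSO-normalised, bidirectionally fitted reporter mRNA signal. HepG2 cells transfected with cis reporter constructs, treated 24 h; transcripts detected by RT-PCR, 6-FAM primer extension and CE.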

[2] = ATG_NRF2_ARE_CIS: Attagene CIS-FACTORIAL HepG2 Assay for human Nuclear Factor Erythroid 2 Related Factor 2 (NFR2) response to Antioxidant Response Elements (ARE) (AID 2282992); conditions: HepG2 Attagene ARE/NRF2 reporter, transcription factor activity; actives raise or lower the signal;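 on AC50: reporter mRNA level measured by RT-PCR and capillary electrophoresis fluorescence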
Method in brief: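 Endogenous transcription factor activity in human liver HepG2 cells is tracked via a cis-element-driven reporter within a multiplexed set. mRNA induction is read by RT-PCR and capillary electrophoresis after 24 h, with DMSO as baseline.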

[3] = ATG_Oct_MLP_CIS: Attagene CIS-FACTORIAL HepG2 Assay for human Octamer-Binding Transcription Factor (Oct) (AID 2282993); conditions: HepG2 Attagene cis-factorial Oct reporter, mRNA; actives raise or lower the signal
Method in brief: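 Read-out: reporter mRNA via RT-PCR plus capillary electrophoresis of 6-FAM-labelled fragments. Transiently transfected HepG2, 24 h exposure, endogenous TF activity on cis elements. Gain or loss of signal fitted relative to DMSO.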

[4] = target: Cellular tumor antigen p53 (Homo sapiens) (UniProt P04637); experiment: ATG_p53_CIS: Attagene CIS-FACTORIAL HepG2 Assay for human p53 Transcription Factor (AID 2282994); conditions: HepG2 p53 cis-element reporter, Attagene mRNA; actives raise or lower the signal
Cellular tumor antigen p53 (Homo sapiens), sequence (P04637 whole entry, looked up, the tested form may be a part): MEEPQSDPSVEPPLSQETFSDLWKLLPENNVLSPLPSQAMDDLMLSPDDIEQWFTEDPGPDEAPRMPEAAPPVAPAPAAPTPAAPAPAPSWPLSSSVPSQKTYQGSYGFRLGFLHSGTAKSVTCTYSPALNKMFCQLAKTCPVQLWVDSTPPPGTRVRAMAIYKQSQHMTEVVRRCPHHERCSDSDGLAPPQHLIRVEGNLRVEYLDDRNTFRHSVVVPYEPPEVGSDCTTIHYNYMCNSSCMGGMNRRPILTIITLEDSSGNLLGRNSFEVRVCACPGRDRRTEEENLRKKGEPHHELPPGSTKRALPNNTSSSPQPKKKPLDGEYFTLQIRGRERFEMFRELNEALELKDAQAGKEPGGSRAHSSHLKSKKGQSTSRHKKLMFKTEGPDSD
Method in brief: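 Steps: transfect HepG2 with multiplexed cis reporter constructs; dose chemicals 24 h; extract RNA, reverse-transcribe, PCR-amplify reporter sequences; FAM-label, HpaI-digest, resolve fragments by CE. Activity fitted both directions relative to DMSO.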

[5] = BSK_3C_TissueFactor: BioMAP Diversity Plus: 3C Assay for Tissue Factor Biomarker Activity (AID 2282997); conditions: BioMAP 3C HUVEC, tissue factor biomarker readout; actives raise or lower the signal
Method in brief: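 After a 24 h chemical exposure of primary human umbilical vein endothelial cells, Tissue Factor levels were quantified by ELISA.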

[6] = BSK_3C_uPAR: BioMAP Diversity Plus: 3C Assay for Urokinase-type plasminogen activator receptor (uPAR) Biomarker Activity (AID 2282998); conditions: BioMAP 3C HUVEC, uPAR biomarker ELISA; actives raise or lower the signal
Method in brief: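 HUVEC primary cells; 24 h post-dose; uPAR by ELISA; gain or loss of signal fitted bidirectionally vs DMSO baseline.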

[7] = BSK_3C_VCAM1: BioMAP Diversity Plus: 3C Assay for Vascular cell adhesion molecule 1 (VCAM1) Biomarker Activity (AID 2282999); conditions: BioMAP 3C HUVEC, VCAM1 ELISA, cytokine-stimulated; actives raise or lower the signal
Method in brief: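 Vascular primary endothelium (human umbilical vein) was exposed to chemicals and assayed 24 h later. VCAM-1 levels came from ELISA, with DMSO serving as baseline for bidirectional fitting.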

[8] = BSK_4H_Eotaxin3: BioMAP Diversity Plus: 4H Assay for Eotaxin 3 Biomarker Activity (AID 2283000); conditions: primary human endothelial cells (HUVEC); actives raise or lower the signal;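 further: CCL26 protein level quantified by ELISA in parallel with SRB cytotoxicity check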
Method in brief: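 Chemicals were added to human umbilical vein endothelium cultures, and Eotaxin-3 was quantified by ELISA at 24 h. Values were derived by bidirectional fitting with DMSO serving as negative control and activity baseline.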

[9] = read-out: Intercellular Adhesion Molecule 1 (ICAM1), ICAM1 (gene 3383); experiment: BSK_3C_ICAM1: BioMAP Diversity Plus: 3C Assay for Intercellular Adhesion Molecule 1 (ICAM1) Biomarker Activity (AID 2283003); conditions: primary human endothelial cells (HUVEC); actives raise or lower the signal
Method in brief: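 ELISA read-out of ICAM-1; HUVEC (primary human), 3C system, 24 h post-dosing; bidirectional fit vs DMSO baseline.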

[10] = target: human Retinoic Acid Receptor beta (RARb), RARB (gene 5915) (UniProt P10826); experiment: ATG_RARb_TRANS: Attagene TRANS-FACTORIAL HepG2 Assay for human Retinoic Acid Receptor beta (AID 2283004; active means hit-call score of the fitted dose curve at least 0.9, where 1 is the maximum)
human Retinoic Acid Receptor beta (RARb), RARB (gene 5915), sequence (P10826 whole entry, looked up): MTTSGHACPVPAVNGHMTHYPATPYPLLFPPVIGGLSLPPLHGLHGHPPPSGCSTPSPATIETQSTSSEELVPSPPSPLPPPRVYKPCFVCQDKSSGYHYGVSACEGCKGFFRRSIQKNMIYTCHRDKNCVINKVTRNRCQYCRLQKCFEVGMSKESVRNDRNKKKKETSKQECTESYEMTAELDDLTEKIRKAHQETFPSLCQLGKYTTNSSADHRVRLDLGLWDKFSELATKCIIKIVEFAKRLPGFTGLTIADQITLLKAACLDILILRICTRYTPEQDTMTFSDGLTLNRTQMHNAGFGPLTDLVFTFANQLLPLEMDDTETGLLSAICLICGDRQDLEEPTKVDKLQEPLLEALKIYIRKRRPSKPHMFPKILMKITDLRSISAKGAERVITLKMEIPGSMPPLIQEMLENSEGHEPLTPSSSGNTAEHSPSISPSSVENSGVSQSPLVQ
Method in brief: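 Transient transfection of HepG2 with multiple reporter units → chemical dosing, 24 h → total RNA isolation → RT with oligo(dT) → reporter-specific PCR, 6-FAM primer extension, HpaI digest → capillary electrophoresis. Positive direction vs DMSO control.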

[11] = BSK_3C_Proliferation: Cell Proliferation Assessment in the BioMAP Diversity Plus: 3C Assay (AID 2283006); conditions: primary human endothelial cells (HUVEC);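 on AC50: potency may reflect either rise or fall in cell number versus DMSO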
Method in brief: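 HUVEC, sub-confluent; 48 h chemical exposure; 10% TCA fix, 0.1% SRB stain, A560 total protein. Gain or loss of signal fitted both directions vs DMSO control.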

[12] = target: Peroxisome proliferator-activated receptor gamma (Homo sapiens) (UniProt P37231); experiment: ATG_PPARg_TRANS: Attagene TRANS-FACTORIAL HepG2 Assay for human Peroxisome Proliferator-activated Receptor-gamma (PPARg) (AID 2283007; active means hit-call score of the fitted dose curve at least 0.9, where 1 is the maximum)
Peroxisome proliferator-activated receptor gamma (Homo sapiens), sequence (P37231 whole entry, looked up): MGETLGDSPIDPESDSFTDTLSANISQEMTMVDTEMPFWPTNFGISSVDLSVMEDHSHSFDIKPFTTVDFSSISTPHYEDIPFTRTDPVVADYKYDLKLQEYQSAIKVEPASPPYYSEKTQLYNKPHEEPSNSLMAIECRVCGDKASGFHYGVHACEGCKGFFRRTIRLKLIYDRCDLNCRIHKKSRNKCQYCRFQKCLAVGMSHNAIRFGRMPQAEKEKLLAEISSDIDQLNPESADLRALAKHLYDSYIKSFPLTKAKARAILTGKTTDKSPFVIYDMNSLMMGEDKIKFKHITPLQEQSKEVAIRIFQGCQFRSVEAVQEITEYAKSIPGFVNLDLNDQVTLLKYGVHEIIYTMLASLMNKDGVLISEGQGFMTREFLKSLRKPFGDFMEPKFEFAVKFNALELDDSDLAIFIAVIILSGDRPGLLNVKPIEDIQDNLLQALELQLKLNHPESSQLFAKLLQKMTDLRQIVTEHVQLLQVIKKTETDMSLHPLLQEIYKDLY
Method in brief: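 Multiplexed reporter transcription units in HepG2, 24 h dosing, reporter transcripts quantified by fluorescent RT-PCR and capillary electrophoresis. Increase over DMSO scored.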

[13] = target: Nuclear receptor subfamily 1 group I member 2 (Homo sapiens) (UniProt O75469); experiment: ATG_PXR_TRANS: Attagene TRANS-FACTORIAL HepG2 Assay for human Pregnane X Receptor (PXR) (AID 2283008; active means hit-call score of the fitted dose curve at least 0.9, where 1 is the maximum)
Nuclear receptor subfamily 1 group I member 2 (Homo sapiens), sequence (O75469 whole entry, looked up, the tested form may be a part): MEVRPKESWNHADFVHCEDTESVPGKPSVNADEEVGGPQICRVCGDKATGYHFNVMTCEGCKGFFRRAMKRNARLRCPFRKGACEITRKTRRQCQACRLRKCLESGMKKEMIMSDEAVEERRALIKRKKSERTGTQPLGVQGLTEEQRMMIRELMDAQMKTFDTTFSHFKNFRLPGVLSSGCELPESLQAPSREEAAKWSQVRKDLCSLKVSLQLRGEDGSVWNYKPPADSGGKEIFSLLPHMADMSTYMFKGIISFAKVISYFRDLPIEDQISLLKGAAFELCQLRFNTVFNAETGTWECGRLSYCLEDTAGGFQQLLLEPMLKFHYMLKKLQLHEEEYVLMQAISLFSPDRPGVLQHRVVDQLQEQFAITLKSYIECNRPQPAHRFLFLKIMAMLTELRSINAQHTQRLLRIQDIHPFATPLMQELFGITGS
Method in brief: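 HepG2 transfected (FuGene 6) with GAL4-UAS reporter units + PXR-Gal4 chimera; dosed 24 h. Total RNA → oligo(dT) RT → PCR → 6-FAM primer extension → HpaI cut → CE. Gain-of-signal vs DMSO.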

[14] = target: human Retinoic Acid Receptor gamma (RARg), RARG (gene 5916) (UniProt P13631); experiment: ATG_RARg_TRANS: Attagene TRANS-FACTORIAL HepG2 Assay for human Retinoic Acid Receptor gamma (RARg) (AID 2283009; active means hit-call score of the fitted dose curve at least 0.9, where 1 is the maximum)
human Retinoic Acid Receptor gamma (RARg), RARG (gene 5916), sequence (P13631 whole entry, looked up, the tested form may be a part): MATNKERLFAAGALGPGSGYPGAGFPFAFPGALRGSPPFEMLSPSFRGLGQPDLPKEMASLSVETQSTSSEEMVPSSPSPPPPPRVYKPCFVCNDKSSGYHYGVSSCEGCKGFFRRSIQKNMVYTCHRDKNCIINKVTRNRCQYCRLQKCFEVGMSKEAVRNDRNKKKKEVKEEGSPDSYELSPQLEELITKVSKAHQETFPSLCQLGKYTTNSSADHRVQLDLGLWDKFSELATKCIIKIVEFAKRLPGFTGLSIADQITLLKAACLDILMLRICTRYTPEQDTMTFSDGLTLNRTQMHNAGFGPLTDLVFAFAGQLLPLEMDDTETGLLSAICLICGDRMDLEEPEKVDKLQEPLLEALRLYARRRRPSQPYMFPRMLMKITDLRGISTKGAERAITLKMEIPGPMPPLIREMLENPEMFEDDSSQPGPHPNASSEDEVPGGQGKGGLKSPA
Method in brief: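 Readout: reporter transcript levels via RT-PCR, 6-FAM primer-extension labelling, HpaI digestion and capillary electrophoresis. Cells: HepG2 carrying transfected RARg-GAL4 chimera plus UAS reporter set. Dosing 24 h; DMSO negative control.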

[15] = target: human RAR-related Orphan Receptor beta (RORb), RORB (gene 6096) (UniProt Q92753); experiment: ATG_RORb_TRANS: Attagene TRANS-FACTORIAL HepG2 Assay for human RAR-related Orphan Receptor beta (RORb) (AID 2283010; active means hit-call score of the fitted dose curve at least 0.9, where 1 is the maximum)
human RAR-related Orphan Receptor beta (RORb), RORB (gene 6096), sequence (Q92753 whole entry, looked up, the tested form may be a part): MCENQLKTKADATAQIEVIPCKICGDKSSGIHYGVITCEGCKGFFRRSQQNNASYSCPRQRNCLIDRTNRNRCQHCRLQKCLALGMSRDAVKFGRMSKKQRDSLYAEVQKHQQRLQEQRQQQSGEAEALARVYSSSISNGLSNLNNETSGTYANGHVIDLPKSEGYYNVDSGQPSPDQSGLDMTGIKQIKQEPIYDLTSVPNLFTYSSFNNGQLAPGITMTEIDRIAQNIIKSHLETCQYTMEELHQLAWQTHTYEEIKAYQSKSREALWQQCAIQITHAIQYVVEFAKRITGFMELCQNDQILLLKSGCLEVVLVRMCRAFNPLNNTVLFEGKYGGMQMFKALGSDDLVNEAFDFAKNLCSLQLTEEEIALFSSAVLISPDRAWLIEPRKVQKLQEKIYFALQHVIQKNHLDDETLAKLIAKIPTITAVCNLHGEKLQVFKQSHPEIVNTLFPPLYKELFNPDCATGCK
Method in brief: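 HepG2, transient MRTU transfection (GAL4-UAS reporters, exogenous NR-Gal4 chimeras); 24 h compound exposure; total RNA → RT-PCR → 6-FAM primer extension → HpaI digest → CE fluorescence. Positive direction vs DMSO baseline.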

[16] = target: Retinoic acid receptor RXR-alpha (Homo sapiens) (UniProt P19793); experiment: ATG_RXRa_TRANS: Attagene TRANS-FACTORIAL HepG2 Assay for human Retinoid X Receptor alpha (RXRa) (AID 2283012; active means hit-call score of the fitted dose curve at least 0.9, where 1 is the maximum)
Retinoic acid receptor RXR-alpha (Homo sapiens), sequence (P19793 whole entry, looked up, the tested form may be a part): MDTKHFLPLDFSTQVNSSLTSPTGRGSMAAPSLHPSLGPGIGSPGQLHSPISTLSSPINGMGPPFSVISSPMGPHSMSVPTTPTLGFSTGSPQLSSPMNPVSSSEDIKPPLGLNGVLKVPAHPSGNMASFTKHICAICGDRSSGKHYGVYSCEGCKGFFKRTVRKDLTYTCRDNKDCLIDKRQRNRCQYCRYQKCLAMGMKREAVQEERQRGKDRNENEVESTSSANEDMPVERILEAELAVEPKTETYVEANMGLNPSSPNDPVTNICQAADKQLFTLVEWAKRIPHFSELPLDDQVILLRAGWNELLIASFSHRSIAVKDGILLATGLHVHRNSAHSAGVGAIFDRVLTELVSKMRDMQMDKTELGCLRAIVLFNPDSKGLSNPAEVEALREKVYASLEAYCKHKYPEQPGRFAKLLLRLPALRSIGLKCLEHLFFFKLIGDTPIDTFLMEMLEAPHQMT
Method in brief: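 Read-out: fluorescent reporter-transcript fragments quantified by capillary electrophoresis after RT-PCR. Transiently transfected HepG2 cells carrying GAL4-UAS reporters and NR-GAL4 chimeras were exposed to chemical for 24 h; activity scored as increase over DMSO.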

[17] = ATG_NF_kB_CIS: Attagene CIS-FACTORIAL HepG2 Assay for human Nuclear Factor Kappa B (NF-kB) (AID 2282991); conditions: HepG2 Attagene cis-factorial NF-kB reporter mRNA; actives raise or lower the signal
Method in brief: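 HepG2, transient multi-reporter transfection, cis promoter elements (endogenous TFs). 24 h exposure. Total RNA → RT → PCR → 6-FAM label → HpaI → CE. Gain/loss vs DMSO.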

[18] = target: human Peroxisome Proliferator-activated Receptor alpha (PPARa), PPARA (gene 5465) (UniProt Q07869); experiment: ATG_PPARa_TRANS: Attagene TRANS-FACTORIAL HepG2 Assay for human Peroxisome Proliferator-activated Receptor alpha (PPARa) (AID 2283001; active means hit-call score of the fitted dose curve at least 0.9, where 1 is the maximum;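 on AC50: potency for gain of reporter signal over DMSO so agonist or activator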)
human Peroxisome Proliferator-activated Receptor alpha (PPARa), PPARA (gene 5465), sequence (Q07869 whole entry, looked up, the tested form may be a part): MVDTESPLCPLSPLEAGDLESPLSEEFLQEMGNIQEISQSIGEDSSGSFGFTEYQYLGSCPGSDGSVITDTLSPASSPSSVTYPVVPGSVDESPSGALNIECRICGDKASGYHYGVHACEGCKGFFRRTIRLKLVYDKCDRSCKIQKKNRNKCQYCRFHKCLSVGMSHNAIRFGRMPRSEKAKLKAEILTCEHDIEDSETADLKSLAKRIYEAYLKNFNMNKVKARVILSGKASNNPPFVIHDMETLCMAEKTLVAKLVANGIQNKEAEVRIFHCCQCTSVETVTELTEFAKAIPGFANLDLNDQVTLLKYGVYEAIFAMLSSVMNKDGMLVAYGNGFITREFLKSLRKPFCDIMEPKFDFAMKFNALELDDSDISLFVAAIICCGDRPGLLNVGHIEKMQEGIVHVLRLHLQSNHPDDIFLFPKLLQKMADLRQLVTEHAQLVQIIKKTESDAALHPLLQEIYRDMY
Method in brief: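 Exposure: 24 h, transiently transfected HepG2 cells. Endpoint: GAL4-UAS reporter mRNA, RT-PCR with capillary electrophoresis fluorescence. Baseline: DMSO; increases fitted.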

[19] = target: human Peroxisome Proliferator-activated Receptor delta (PPARd), PPARD (gene 5467) (UniProt Q03181); experiment: ATG_PPARd_TRANS: Attagene TRANS-FACTORIAL HepG2 Assay for human Peroxisome Proliferator-activated Receptor delta (PPARd) (AID 2283002; active means hit-call score of the fitted dose curve at least 0.9, where 1 is the maximum)
Method in brief: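 Measured quantity: GAL4-UAS reporter transcript induction in HepG2 after 24 h chemical dosing, with NR-Gal4 chimeras supplied by transient transfection. Detection by RT-PCR and capillary electrophoresis; upward fit against DMSO.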

[20] = target: Retinoic acid receptor alpha (Homo sapiens) (UniProt P10276); experiment: ATG_RARa_TRANS: Attagene TRANS-FACTORIAL HepG2 Assay for human Retinoic Acid Receptor alpha (RARa) (AID 2283005; active means hit-call score of the fitted dose curve at least 0.9, where 1 is the maximum)
Retinoic acid receptor alpha (Homo sapiens), sequence (P10276 whole entry, looked up, the tested form may be a part): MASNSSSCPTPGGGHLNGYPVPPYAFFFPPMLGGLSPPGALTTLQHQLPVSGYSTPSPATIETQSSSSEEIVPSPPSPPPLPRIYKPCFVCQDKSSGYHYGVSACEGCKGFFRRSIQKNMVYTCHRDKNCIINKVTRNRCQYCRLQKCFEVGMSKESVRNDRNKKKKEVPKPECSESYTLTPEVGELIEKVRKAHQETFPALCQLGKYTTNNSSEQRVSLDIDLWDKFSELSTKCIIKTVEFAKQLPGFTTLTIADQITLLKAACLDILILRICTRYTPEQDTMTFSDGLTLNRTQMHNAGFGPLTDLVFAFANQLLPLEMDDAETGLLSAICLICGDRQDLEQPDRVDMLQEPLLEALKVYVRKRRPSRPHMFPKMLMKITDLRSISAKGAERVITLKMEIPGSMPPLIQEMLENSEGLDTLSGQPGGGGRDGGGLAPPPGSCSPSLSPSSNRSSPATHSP
Method in brief: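 HepG2 cells transiently transfected with multiple reporter units expressing chimeric RARα-GAL4 fusion, with GAL4-UAS-driven reporters. After 24 h compound exposure, reporter mRNA induction quantified by RT-PCR and capillary electrophoresis with fluorescent labeling; gain-of-signal fitted relative to DMSO control.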

Measured: AC50

Nc1ccc(-c2ccc(N)cc2)cc1
active: [5] 3.97 µM
not listed: [17] | [18] | [19] | [20]
inactive: all other assays above

N#Cc1ccc(N(CC(N)=O)CC(F)(F)F)cc1C(F)(F)F
active: [2] 170 µM
not listed: [7] | [15] | [17] | [18] | [19] | [20]
inactive: all other assays above

CC(C)C(=O)OCC(C)(C)C(OC(=O)C(C)C)C(C)C (centres undefined)
inactive: [1] | [17] | [2] | [3] | [4] | [5] | [6] | [8] | [18]
active: [11] 31.6 µM | [13] 0.483 µM

OCC(O)CO
inactive: [1] | [17] | [2] | [3] | [4] | [19] | [10] | [20] | [12] | [13] | [14] | [16]
active: [18] 36.7 µM | [12] 50 µM

Cc1cccc([N+](=O)[O-])c1
inactive: [1] | [17] | [2] | [3] | [4] | [5] | [6] | [8] | [10] | [11] | [14]

Clc1ccc(C(Cl)(Cl)Cl)cc1
not listed: [9] | [10] | [14] | [15] | [17] | [19] | [20]
inactive: all other assays above

CN(C)c1nc(=O)n(C2CCCCC2)c(=O)n1C
inactive: [1] | [2] | [3] | [5] | [6] | [7] | [8] | [11] | [12] | [16]

C=CC(N)=O
active: [2] 66.5 µM | [3] 172 µM | [16] 157 µM
not listed: [7] | [9] | [12] | [18] | [19]
inactive: all other assays above
